PubChem BioAssay (NCATS)
Results filed as inconclusive are left out. Calls of active or inactive are those of the source. Unless noted, calls come from the whole dose curve; as a rule, active = well fitted curve in the direction sought with a large enough effect; inconclusive = small, poorly fitted or top-dose-only effect, or another doubt; inactive = no such curve, though single readings can be large; an effect the other way counts as inactive or inconclusive.

Experiments:
[1] = target: Cytochrome P450 1A2 (Homo sapiens) (UniProt P05177); experiment: qHTS for inhibitors of CYPIA2 against the NCATS DSHEA and TCM libraries (AID 1919976);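 note: light from luciferin formed by CYP1A2 from a pro-luciferin substrate; % is set by controls: 0 for no effect and ±100 for the full control effect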
Sequence of Cytochrome P450 1A2 (Homo sapiens) (P05177 whole entry, looked up): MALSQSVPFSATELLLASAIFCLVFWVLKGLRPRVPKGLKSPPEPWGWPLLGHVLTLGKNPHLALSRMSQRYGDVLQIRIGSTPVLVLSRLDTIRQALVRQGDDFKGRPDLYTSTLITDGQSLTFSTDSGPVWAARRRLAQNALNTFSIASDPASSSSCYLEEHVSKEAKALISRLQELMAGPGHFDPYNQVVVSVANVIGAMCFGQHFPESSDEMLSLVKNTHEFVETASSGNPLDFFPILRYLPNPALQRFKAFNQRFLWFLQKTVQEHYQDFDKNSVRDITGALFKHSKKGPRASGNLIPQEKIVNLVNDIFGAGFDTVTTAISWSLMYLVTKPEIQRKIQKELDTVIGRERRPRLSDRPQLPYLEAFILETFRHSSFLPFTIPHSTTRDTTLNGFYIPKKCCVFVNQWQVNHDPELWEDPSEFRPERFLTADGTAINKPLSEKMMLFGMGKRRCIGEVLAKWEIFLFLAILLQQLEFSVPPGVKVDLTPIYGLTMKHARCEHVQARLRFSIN
Summary of the method: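 Furafylline served as the plate control. Compounds met CYP1A2 and pro-luciferin substrate 15 min before NADPH regeneration solution (1x) was added; after 30-45 min at RT, P450-Glo reagent was added for 30 min and luminescence was measured.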

[2] = qHTS Counterscreen for compound interference against the NCATS DSHEA and TCM libraries (AID 1919978); settings: firefly luciferase detection reagent interference, luminescence;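 note: compounds preincubated with 1 µM D-luciferin or buffer before detection reagent; % of control where 0% means no effect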
Summary of the method: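 Interference check: test samples were incubated with D-luciferin (final 1 uM) or buffer only for 15 min, room temperature, in a qHTS titration up to 39.8 uM, then developed with detection reagent and read by luminescence.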

[3] = Dual reporter qHTS for agonist of Pregnane X Receptor (hPXR) against the NCATS DSHEA and TCM libraries: Fluorescence readout (AID 1920058); note: 0% is about no effect
Summary of the method: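 In this qHTS counter-read, reporter-bearing HepG2 cells in charcoal-stripped serum received substances for approximately 24 h before viability was assessed fluorometrically with CellTiter-Fluor.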

[4] = target: Nuclear receptor subfamily 1 group I member 2 (Homo sapiens) (UniProt O75469); experiment: Dual reporter qHTS for agonist of Pregnane X Receptor (hPXR) against the NCATS DSHEA and TCM libraries: Luminescence readout (AID 1920059); note: 0% is about no effect
Sequence of Nuclear receptor subfamily 1 group I member 2 (Homo sapiens) (O75469 whole entry, looked up): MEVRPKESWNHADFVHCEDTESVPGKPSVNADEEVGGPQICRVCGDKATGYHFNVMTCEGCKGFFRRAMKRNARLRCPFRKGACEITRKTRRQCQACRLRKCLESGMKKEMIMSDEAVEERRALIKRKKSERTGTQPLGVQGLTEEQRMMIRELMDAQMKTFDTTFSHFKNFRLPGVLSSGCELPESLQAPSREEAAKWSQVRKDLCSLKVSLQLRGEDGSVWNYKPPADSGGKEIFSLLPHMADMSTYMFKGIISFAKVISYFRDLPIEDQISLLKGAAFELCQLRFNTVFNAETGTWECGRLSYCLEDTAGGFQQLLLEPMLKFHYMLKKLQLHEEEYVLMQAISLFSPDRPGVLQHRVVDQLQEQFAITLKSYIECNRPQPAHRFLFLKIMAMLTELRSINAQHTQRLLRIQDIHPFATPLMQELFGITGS
Summary of the method: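 hPXR-Luc HepG2 cells, 2000/well in 5% charcoal-stripped FBS medium, attached 5 h, then exposed 24 h at 37C to compounds. Viability by CellTiter-Fluor, then luciferase luminescence with ONE-Glo.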

[5] = target: Nuclear receptor subfamily 1 group I member 2 (Homo sapiens) (UniProt O75469); experiment: Dual reporter qHTS for antagonist of Pregnane X Receptor (hPXR) against the NCATS DSHEA and TCM libraries: Luminescence Readout (AID 1920060);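 note: HepG2 cells carrying hPXR luciferase reporter stimulated with rifampicin at 2 µM; 0% is about no effect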
Summary of the method: (§1)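 HepG2 hPXR-Luc, 2000 cells/well, charcoal-stripped FBS medium; 5 h attach; RIF 2 uM final; 24 h 37C/5% CO2; CellTiter-Fluor 1 h, fluor 405/540; ONE-Glo 30 min RT, lum.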

[6] = Dual reporter qHTS for antagonist of Pregnane X Receptor (hPXR) against the NCATS DSHEA and TCM libraries: Fluorescence Readout (AID 1920061); note: 0% is about no effect
Summary of the method: as §1

[7] = qHTS drug screen for cell cycle checkpoint inhibitors in PARPi-resistant BRCA-mutant ovarian cancer cell lines. (AID 1963452; calls by dose curve; note: potency is the fitted concentration of half-maximal effect); settings: PEO1/OlaR viability, CellTiter-Glo luminescence, 96 h; for Z-AUC: stronger effect = lower value
Summary of the method: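 PEO1, PEO4 and PEO1/OlaR ovarian cancer cells, 600 per well, exposed 96 h at 37C to a dilution series. Viability read by CellTiter-Glo luminescence, normalized to DMSO and empty wells; activity summarized as Z-AUC.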

[8] = qHTS profiling for inhibitors of Plasmodium falciparum proliferation (AID 504749);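 note: 0% = DMSO vehicle and full inhibition = artemisinin control; nearly all actives have a fitted effect of over 60% in size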; settings: P. falciparum in erythrocytes, SYBR Green DNA, 72 h, at 28.7 µM (top of the series)
Summary of the method: (§2)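 SYBR Green fluorescence (ex 485 nm, em 535 nm) reports parasite DNA after 72 h compound exposure of infected red cells at 0.3% parasitemia, 2.5% hematocrit; signal normalized to 0.29 uM artemisinin and vehicle wells.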

3D7 = experiment: as above; settings: P. falciparum in erythrocytes, SYBR Green DNA, 72 h; series mostly up to 28.7 µM
Summary of the method: as §2

7G8 = experiment: as above; settings: P. falciparum in erythrocytes, SYBR Green DNA, 72 h; series mostly up to 28.7 µM
Summary of the method: as §2

AA1029 = experiment: as above; settings: P. falciparum in erythrocytes, SYBR Green DNA, 72 h; series mostly up to 28.7 µM
Summary of the method: as §2

AS120 = experiment: as above; settings: P. falciparum in erythrocytes, SYBR Green DNA, 72 h; series mostly up to 28.7 µM
Summary of the method: as §2

ATS189 = experiment: as above; settings: P. falciparum in erythrocytes, SYBR Green DNA, 72 h; series mostly up to 28.7 µM
Summary of the method: as §2

ATS95 = experiment: as above; settings: P. falciparum in erythrocytes, SYBR Green DNA, 72 h; series mostly up to 28.7 µM
Summary of the method: as §2

C2A = experiment: as above; settings: P. falciparum in erythrocytes, SYBR Green DNA, 72 h; series mostly up to 28.7 µM
Summary of the method: as §2

CP185 = experiment: as above; settings: P. falciparum in erythrocytes, SYBR Green DNA, 72 h; series mostly up to 28.7 µM
Summary of the method: as §2

CP191 = experiment: as above; settings: P. falciparum in erythrocytes, SYBR Green DNA, 72 h; series mostly up to 28.7 µM
Summary of the method: as §2

CP192 = experiment: as above; settings: P. falciparum in erythrocytes, SYBR Green DNA, 72 h; series mostly up to 28.7 µM
Summary of the method: as §2

CP194 = experiment: as above; settings: P. falciparum in erythrocytes, SYBR Green DNA, 72 h; series mostly up to 28.7 µM
Summary of the method: as §2

[9] = measured here: PEO1 parental Z-AUC

NC(=O)c1cnccn1
outcome [1]: inactive | max response [2]: 0.688% (inactive) | outcome [3]: inactive | outcome [4]: inactive | outcome [5]: inactive | outcome [6]: inactive | Z-AUC [7]: 0.616 (inactive) | Z-AUC [7, 9]: 0.733 | Z-AUC ([7]; measured here: PEO4 Z-AUC): 0.41 | activity, negative = inhibition ([8]; parasite line A): 13.8% (inactive) | activity, negative = inhibition ([8]; parasite line B): 12.8% (inactive) | Potency (3D7): inactive | Potency (7G8): inactive | Potency (AA1029): inactive | Potency (AS120): inactive | Potency (ATS189): inactive | Potency (ATS95): inactive | Potency (C2A): inactive | Potency (CP185): inactive | Potency (CP191): inactive | Potency (CP192): inactive | Potency (CP194): inactive

CC[C@H](Nc1ncnc2nc[nH]c12)c1nc2cccc(F)c2c(=O)n1-c1ccccc1
Z-AUC [7]: 0.714 (inactive) | Z-AUC [7, 9]: 0.526 | Z-AUC ([7]; measured here: PEO4 Z-AUC): 0.476

CNCc1ccc(-c2[nH]c3cc(F)cc4c3c2CCNC4=O)cc1
Z-AUC [7]: 0.567 (inactive) | Z-AUC [7, 9]: 0.569 | Z-AUC ([7]; measured here: PEO4 Z-AUC): 0.848

C[C@]12CCC(=O)C=C1CC[C@@H]1[C@@H]2[C@@H](O)C[C@@]2(C)[C@H]1CC[C@]2(O)C(=O)CO
Z-AUC [7]: 0.00041 (inactive) | Z-AUC [7, 9]: 0.66 | Z-AUC ([7]; measured here: PEO4 Z-AUC): -0.19

CN([C@@H](Cc1ccc(OS(=O)(=O)c2cccc3cnccc23)cc1)C(=O)N1CCN(c2ccccc2)CC1)S(=O)(=O)c1cccc2cnccc12
Z-AUC [7]: 1.57 (inactive) | Z-AUC [7, 9]: 1.54 | Z-AUC ([7]; measured here: PEO4 Z-AUC): 1.7

COc1cccc2cc(-c3nc(C4CCC(C(=O)O)CC4)n4ncnc(N)c34)[nH]c12 (stereo not given)
Z-AUC [7]: -0.482 (inactive) | Z-AUC [7, 9]: -0.688 | Z-AUC ([7]; measured here: PEO4 Z-AUC): -0.315

Nc1ncnc2nc(-c3ccc(N4CCOCC4)nc3)cc(-c3cccc(Br)c3)c12
Z-AUC [7]: 0.819 (inactive) | Z-AUC [7, 9]: 1.06 | Z-AUC ([7]; measured here: PEO4 Z-AUC): 0.514

Cn1c(=O)c(F)c(Nc2ccc(I)cc2F)c2c(=O)n(C[C@@H](O)CO)cnc21
Potency [7]: 123 nM (active) | Z-AUC [7, 9]: -1.86 | Z-AUC ([7]; measured here: PEO4 Z-AUC): -2.03

O=C(Nc1cccnc1)N1CCC(Cc2cccc(Oc3ccc(C(F)(F)F)cn3)c2)CC1
Z-AUC [7]: -0.589 (inactive) | Z-AUC [7, 9]: -1.46 | Z-AUC ([7]; measured here: PEO4 Z-AUC): -1.18

Cc1cc2c(F)c(Oc3ncnn4cc(OC[C@@H](C)O)c(C)c34)ccc2[nH]1
Z-AUC [7]: 0.786 (inactive) | Z-AUC [7, 9]: 0.535 | Z-AUC ([7]; measured here: PEO4 Z-AUC): 0.987

CS(=O)(=O)c1cccc(CNc2nc(Nc3ccc4c(c3)CCC(=O)N4)ncc2C(F)(F)F)c1
Z-AUC [7]: -0.784 (inactive) | Z-AUC [7, 9]: -1.23 | Z-AUC ([7]; measured here: PEO4 Z-AUC): -1.25

CCCn1c(=O)c2[nH]c(C34CC5CC3C[C@@H](C5)C4)nc2n(CCC)c1=O
Z-AUC [7]: 0.471 (inactive) | Z-AUC [7, 9]: 0.393 | Z-AUC ([7]; measured here: PEO4 Z-AUC): 0.158

CN[C@@H](C)C(=O)N[C@H]1CCCC[C@H]2CC[C@@H](C(=O)N[C@@H](c3ccccc3)c3cn(CCCCc4ccc(CCCCn5cc([C@@H](NC(=O)[C@@H]6CC[C@@H]7CCCC[C@H](NC(=O)[C@H](C)NC)C(=O)N76)c6ccccc6)nn5)cc4)nn3)N2C1=O
Z-AUC [7]: 1.6 (inactive) | Z-AUC [7, 9]: 0.404 | Z-AUC ([7]; measured here: PEO4 Z-AUC): 0.201

c1ccc(-c2nn3c(c2-c2ccnc4cc(OCCN5CCOCC5)ccc24)CCC3)nc1
Z-AUC [7]: 0.744 (inactive) | Z-AUC [7, 9]: 0.379 | Z-AUC ([7]; measured here: PEO4 Z-AUC): 0.692

O=C(Nc1nc2ccccc2n1CCN1CCOCC1)c1cccc([N+](=O)[O-])c1
Z-AUC [7]: 1.54 (inactive) | Z-AUC [7, 9]: 1.06 | Z-AUC ([7]; measured here: PEO4 Z-AUC): 1.04

CC(=O)NC(C)c1ccc(Oc2ccc(OC(C)C)cc2)cc1 (stereo not given)
Z-AUC [7]: 0.0363 (inactive) | Z-AUC [7, 9]: 0.0694 | Z-AUC ([7]; measured here: PEO4 Z-AUC): -0.363

O=C1CCCC2=C1C(c1[nH]ncc1Cl)N=C(Nc1nc3ccccc3o1)N2 (stereo not given)
Z-AUC [7]: 0.0101 (inactive) | Z-AUC [7, 9]: 0.851 | Z-AUC ([7]; measured here: PEO4 Z-AUC): 0.0586
